The supplement of paper PMC12808144

Tested on: Mel-DCC-11-R
Experiment: cell viability relative to DMSO control (fraction of DMSO control); higher = less cytotoxic, active = 0.8 or less
Conditions: 1 µM; 120 h; vemurafenib co-treatment 0 µM
Method: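 Same 315-drug TargetMol library at 1 µM in duplicate, 120 h, ATPlite luminescence normalised to DMSO controls, on the vemurafenib-resistant subline Mel-DCC-11-R cultured alone or with 8 µM vemurafenib co-treatment (Mel-DCC-11-R + V).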

| SMILES | cell viability |
| --- | --- |
| CC(O)(CS(=O)(=O)c1ccc(F)cc1)C(=O)Nc1ccc(C#N)c(C(F)(F)F)c1 (stereo unspecified) [Bicalutamide] | 1.02 (inactive) |
| CCCCCN(C)CCC(O)(P(=O)([O-])O)P(=O)(O)O.[Na+] [Ibandronate sodium] | 0.82 (inactive) |
| Cc1ncc(CNC(=O)N(CCCl)N=O)c(N)n1.Cl [Nimustine Hydrochloride] | 1.1 (inactive) |

Same assay, conditions: 1 µM; 120 h; vemurafenib co-treatment 8 µM

| SMILES | cell viability |
| --- | --- |
| CC(O)(CS(=O)(=O)c1ccc(F)cc1)C(=O)Nc1ccc(C#N)c(C(F)(F)F)c1 (stereo unspecified) [Bicalutamide] | 1.12 (inactive) |
| CCCCCN(C)CCC(O)(P(=O)([O-])O)P(=O)(O)O.[Na+] [Ibandronate sodium] | 0.935 (inactive) |
| Cc1ncc(CNC(=O)N(CCCl)N=O)c(N)n1.Cl [Nimustine Hydrochloride] | 0.991 (inactive) |
